“And” between values parts separate entries of the source, which are not always exact repeats. Equal entries are not always repeated. Screen size: about 130,000 compounds; about 230 (0.18%) were called active. The sample holds actives, similar compounds and a random draw of the others, so the mix is not that of the screen. Unmarked numbers belong to inactive results.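 How the source made its calls: active means inhibition of cGAS enzyme activity at or above 60%; inactive means the rest.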
Target: Cyclic GMP-AMP synthase (Mus musculus) (UniProt Q8C6L5)
Sequence (Q8C6L5 whole entry, looked up): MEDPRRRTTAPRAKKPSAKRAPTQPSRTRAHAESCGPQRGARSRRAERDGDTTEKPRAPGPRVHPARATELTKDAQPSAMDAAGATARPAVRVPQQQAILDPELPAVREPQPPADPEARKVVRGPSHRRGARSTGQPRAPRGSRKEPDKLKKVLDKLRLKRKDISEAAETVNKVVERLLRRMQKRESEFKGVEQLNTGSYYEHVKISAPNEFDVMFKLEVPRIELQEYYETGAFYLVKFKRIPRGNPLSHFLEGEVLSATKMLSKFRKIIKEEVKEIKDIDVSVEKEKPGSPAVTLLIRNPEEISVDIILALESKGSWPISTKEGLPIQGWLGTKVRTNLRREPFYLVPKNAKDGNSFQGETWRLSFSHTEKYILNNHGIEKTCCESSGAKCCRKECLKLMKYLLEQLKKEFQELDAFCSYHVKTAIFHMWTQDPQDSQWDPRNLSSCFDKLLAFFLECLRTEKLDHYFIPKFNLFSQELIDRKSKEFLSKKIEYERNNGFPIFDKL
Test: inhibitors of Mus musculus cyclic GMP-AMP synthase, initial high-throughput assay, cell-free, RapidFire MS (AID 1259397);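 further: enzyme stimulated by 45 bp dsDNA with ATP and GTP substrates; cGAMP share of summed cGAMP plus half ATP and half GTP signals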
Settings: recombinant mouse cGAS, cGAMP by RapidFire MS; at 12.5 µM; hits give high values

Compound | inhibition
CCC(C(=O)N1CC=CCC1)n1cc(C(C)=O)c2ccccc21 (stereo not drawn) | -14.3%
COc1ccc(C(=O)NC2CC2)cc1OC1CCN(C/C=C/c2ccccc2)CC1 | -2.34%
CC(C)Nc1ncc(C(=O)N(Cc2ccco2)C(C)C(C)C)cn1 (stereo not drawn) | -1.04%
CC1(C(=O)NCc2ccc3c(c2)OCO3)CCN1CCc1ccccc1 (stereo not drawn) | -12.7%
COc1ccc2c(c1)CCc1cc(C(=O)NC(C)c3c(C)nn(C)c3C)sc1-2 (stereo not drawn) | 0.0306%
CN(C)CCNc1cc(-c2n[nH]c(C(F)(F)F)n2)c2cc[nH]c2n1 | -6.32%
O=S(=O)(c1ccc2c(c1)OCCCO2)N1CCCC(c2nc3ccccc3s2)C1 (stereo not drawn) | 10%
CCN(Cc1ccncc1)C(=O)C1CCC(=O)N(Cc2ccccn2)C1 (stereo not drawn) | -3.05%
CC(=O)NN=C1CCCc2c(C)cc(C)cc21 | 23.5%
CN=c1scc(-c2ccc(Br)cc2)n1N=Cc1cc(OC)c(OC)c(OC)c1 | -11.7%
CN1C(=O)Cc2cc(-c3csc(CCN4CCCCC4)n3)ccc21 | -45.7%
CSCc1ccc(C(=O)N2CCCC(C(=O)c3ccc4c(c3)OCO4)C2)o1 (stereo not drawn) | -4.82%
Cc1noc(CNC(=O)C2CC(=O)N(CC(F)(F)F)C2)n1 (stereo not drawn) | 1.05%
O=C1CN(c2ccc(NC(=O)c3ccc4c(c3)COC4)cc2)CCN1 | -2.78%
Cc1sc2ncn(CC(=O)c3ccc[nH]3)c(=O)c2c1C | 14.3%
COc1cc2c(cc1CNC1CCN(Cc3ccccc3)C1)OC(C)C2 (stereo not drawn) | -13.3%
CC1C(=O)SC2(CCCCC2)N1c1ccc(Cl)cc1 (stereo not drawn) | -10.1%
Cc1cccc[n+]1CC(=O)C12CC3CC(CC(C3)C1)C2 | -6.75%
O=C(CCn1c(=O)oc2cc(Cl)ccc21)N1CCN(c2ccccc2Cl)CC1 | -7.84%
Cc1nc2ccc(C(=O)N3CCC4(CC3)Nc3ccccc3C(=O)N4CCO)cc2[nH]1 | -0.499%

Compound | inhibition
O=C(CSc1nnc(-c2ccco2)o1)NC1CC1 | -7.76%
NC(=O)c1cc(NC(=O)N2CCCCCC2c2ccco2)ccc1F (stereo not drawn) | -5.95%
COc1ccccc1OCCCOc1ccc(Cl)cc1Cl | -12.4%
CN1CCN2CCN(C(=O)c3cccc(N4CCNC4=O)c3)CC2C1=O (stereo not drawn) | -13.8%
Cc1ccc(NS(=O)(=O)c2ccccc2C(F)(F)F)cc1C | -9.68%
COc1ccc(NC(=O)CCC2CCN(Cc3ccc(SC)cc3)CC2)c(OC)c1 | -5.25%
O=C(CCOc1ccccc1)N1CC(c2ccncc2)C1 | -7.26%
CC(C)Cc1ccc(C(=O)c2cccs2)cc1 | 2.67%
CCCN(C(=O)c1ccc(-n2ccnc2)cc1)C1CCCC1 | -16.4%
Cc1ccsc1C(CNC(=O)c1cnn2ccn(C)c12)N(C)C (stereo not drawn) | -20.4%
CC(Nc1cccc(Br)c1)N1C(=O)CCC1=O (stereo not drawn) | -5.36%
O=C(Nc1ccccc1Cl)C(=O)N1CCC2(CC1)C(=O)Nc1ccccc12 | -33.1%
COc1ccc(CCn2c(SCCO)nc3c2c(=O)n(C)c(=O)n3C)cc1 | -8.65%
CC(C)C(NC(=O)c1ccco1)C(=O)N1CC(C)(C)C1(C)C (stereo not drawn) | -1.92%
OCC1(Cc2ccccc2Cl)CCN(C2CCN(c3ccccc3)CC2)CC1 | -7.34%
COc1ccccc1CNC(=O)CC1C(=O)NCCN1Cc1ccccc1C (stereo not drawn) | -7.58%
CC(=O)Nc1ccc(Cl)c(C(=O)NC(CCn2ccnc2)c2ccccc2)c1 (stereo not drawn) | -10.1%
CN(C(=O)c1ccc(=O)[nH]n1)C1c2ccccc2-c2ccccc21 | -2.89% and -15.8%
Fc1ccc(-c2[nH]ncc2CNCc2ccc(OC(F)(F)F)cc2)c(F)c1 | -8.38%
OC(c1ccc(Cl)c(F)c1)c1ncc(-c2ccccc2Cl)[nH]1 (stereo not drawn) | -1.95%

Compound | inhibition
CN(Cc1cn[nH]c1-c1ccc(F)cc1)C(=O)Cc1c[nH]c2ccccc12 | -11.3%
COc1ccc(OC)c(C2CCCN2Cn2nc(-c3ccccc3F)n(C)c2=S)c1 (stereo not drawn) | -6.22%
CC(=O)Nc1ccc(Cl)c(C(=O)N(C)CCc2nc3ccccc3[nH]2)c1 | -12.1%
CCC(c1ccccc1)C1(O)OC(=O)c2ccccc21 (stereo not drawn) | -3.91%
COC(=O)Cn1nc([N+](=O)[O-])n(CC(=O)OC)c1=O | -9.81%
Cc1cc(CN2CCN3C(=O)CNC(=O)C3C2)ccc1N1CCCC1 (stereo not drawn) | -4.4%
N#Cc1ccc(NC(c2ccccc2)c2ccccn2)nc1 (stereo not drawn) | 9.13%
Cc1cc(C)n(CCNC(=O)CN2CCN(c3ccc4c(c3)OCCO4)C2=O)n1 | -5.72%
O=S(=O)(c1ccc(Oc2nc(C(F)(F)F)nc3ccccc23)cc1)N1CCOCC1 | -25.2%
CCOCC(O)CN1CCN(C(=O)Cn2ccccc2=O)CC1 (stereo not drawn) | -5.1%
Cc1nc(-c2cccs2)sc1C(=O)OCc1cc(=O)n2c(C)csc2n1 | 17.2%
CCc1ccc(Cl)c(CC)c1NC(=O)c1cnccn1 | -4.79%
CCCCOC1CC(N(C)Cc2ccc(S(=O)(=O)N(C)C)o2)C1(C)C (stereo not drawn) | -31.6%
Cc1cccc(NCCNC(=O)c2oc(Br)cc2C)n1 | -6.38%
Cc1cc(C)n(C(=O)C(C)n2cc([N+](=O)[O-])cn2)n1 (stereo not drawn) | -19.7%
CCC(CC)S(=O)(=O)NC(=O)c1c(C)nn(CC)c1Cl | -36.3%
COC(=O)CCC(=O)N1CCCC(C(=O)c2ccc(-c3ccccc3)cc2)C1 (stereo not drawn) | -2.49%
CC(C)CCN(CCC#N)Cc1ncc(Cl)n1C | -8.32%
